Assay results as given in PubChem BioAssay AID1159580 (chemical genetic matrix, 2015).
About 2,000 (36%) of roughly 5,500 compounds were called active. Not shown: some 18% with an inconclusive outcome. Rule as the data show it: active = normalized growth mostly below about 0.91 (no sharp cut-off); inconclusive = no clear call, values can overlap the other calls; inactive = mostly above about 0.92. This is one part of the list.

Assay: chemical genetic growth profiling, strain panel (AID 1159580);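 also: tested at 20 µM; growth read once vehicle control cultures reached saturation at 30 °C; 1 = growth at the plate median or of vehicle wells; lower values mean less growth of the strain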
Settings: S. cerevisiae deletion strains, growth OD

Measured: normalized growth

CCOP(=S)(OCC)SCn1c(=O)oc2cc(Cl)ccc21
active: locus YBR009C, strain hhf1, active compounds read low 1.35 [resistant] | locus YDR137W, strain rgp1, active compounds read low 0.81
inactive: locus YAL013W, strain DEP1, active compounds read low 1 | locus YAL021C, strain ccr4, active compounds read low 0.957 | locus YAL026C, strain drs2, active compounds read low 0.972 | locus YAL030W, strain snc1, active compounds read low 0.947 | locus YBL061C, strain skt5, active compounds read low 0.949 | locus YBR021W, strain FUR4, active compounds read low 0.998 | locus YBR023C, strain chs3, active compounds read low 0.946 | locus YBR171W, strain sec66, active compounds read low 0.922 | locus YBR229C, strain ROT2, active compounds read low 0.997 | locus YBR231C, strain swc5, active compounds read low 0.956 | locus YBR279W, strain paf1, active compounds read low 0.977 | locus YCL011C, strain gbp2, active compounds read low 0.961 | locus YCL016C, strain dcc1, active compounds read low 0.955 | locus YCL029C, strain bik1, active compounds read low 0.985 | locus YCL061C, strain MRC1, active compounds read low 0.956 | locus YCL069W, strain vba3, active compounds read low 0.968 | locus YCR088W, strain abp1, active compounds read low 0.961 | locus YDL005C, strain med2, active compounds read low 0.968 | locus YDL035C, strain GPR1, active compounds read low 0.987 | locus YDL040C, strain nat1, active compounds read low 0.961 | locus YDL074C, strain BRE1, active compounds read low 0.928 | locus YDL101C, strain DUN1, active compounds read low 1.01 | locus YDL134C, strain PPH21, active compounds read low 0.991 | locus YDL185W, strain tfp1, active compounds read low 1 | locus YDL192W, strain arf1, active compounds read low 0.989 | locus YDR001C, strain nth1, active compounds read low 0.96 | locus YDR069C, strain doa4, active compounds read low 0.956 | locus YDR101C, strain arx1, active compounds read low 0.992 | locus YDR150W, strain NUM1, active compounds read low 0.995 | locus YDR159W, strain sac3, active compounds read low 0.97 | locus YDR162C, strain NBP2, active compounds read low 0.987 | locus YDR195W, strain ref2 1.04 | locus YDR297W, strain sur2, active compounds read low 0.943 | locus YDR318W, strain mcm21, active compounds read low 0.993 | locus YDR334W, strain swr1, active compounds read low 0.965 | locus YDR335W, strain msn5, active compounds read low 0.974 | locus YDR388W, active compounds read low 0.994 | locus YDR392W, strain spt3, active compounds read low 0.872 | locus YDR502C, strain sam2, active compounds read low 0.986 | locus YEL003W, strain gim4, active compounds read low 0.961 | locus YEL037C, strain rad23, active compounds read low 0.975 | locus YEL061C, strain CIN8 (second series), active compounds read low 0.96 | locus YEL061C, strain CIN8, active compounds read low 0.99 | locus YER015W, strain faa2, active compounds read low 0.967 | locus YER016W, strain bim1, active compounds read low 0.958 | locus YER110C, active compounds read low 0.993 | locus YER111C, strain swi4, active compounds read low 0.965 | locus YER155C, strain BEM2 (second series), active compounds read low 0.952 | locus YER155C, strain BEM2, active compounds read low 0.993 | locus YER167W, strain BCK2, active compounds read low 1 | locus YFR010W, strain ubp6, active compounds read low 0.979 | locus YGL078C, strain dbp3, active compounds read low 0.984 | locus YGL086W, strain mad1, active compounds read low 0.986 | locus YGL167C, strain pmr1, active compounds read low 0.921 | locus YGL173C, strain kem1, active compounds read low 0.943 | locus YGL227W, strain vid30, active compounds read low 0.963 | locus YGL240W, strain doc1, active compounds read low 0.935 | locus YGL248W, strain PDE1, active compounds read low 0.985 | locus YGL253W, strain hxk2, active compounds read low 0.961 | locus YGR078C, strain PAC10, active compounds read low 0.994 | locus YGR135W, strain pre9, active compounds read low 0.977 | locus YGR229C, strain SMI1, active compounds read low 1.01 | locus YGR252W, strain gcn5, active compounds read low 0.987 | locus YHR013C, strain ard1, active compounds read low 1.01 | locus YHR027C, strain rpn1, active compounds read low 0.959 | locus YHR030C, strain SLT2, active compounds read low 0.984 | locus YHR079C, strain IRE1 (second series), active compounds read low 0.996 | locus YHR094C, strain hxt1, active compounds read low 0.994 | locus YHR129C, strain ARP1, active compounds read low 0.986 | locus YHR142W, strain chs7, active compounds read low 0.954 | locus YHR200W, strain rpn10, active compounds read low 0.99 | locus YIL066C, strain RNR3, active compounds read low 1.01 | locus YIL073C, strain SPO22, active compounds read low 1.06 | locus YIL125W, strain kgd1, active compounds read low 0.984 | locus YIR030C, strain dcg1, active compounds read low 0.989 | locus YJL092W, strain hpr5, active compounds read low 0.965 | locus YJL095W, strain BCK1 (second series), active compounds read low 0.941 | locus YJL095W, strain BCK1, active compounds read low 0.975 | locus YJL115W, strain asf1, active compounds read low 0.969 | locus YJL129C, strain trk1, active compounds read low 0.907 | locus YJL134W, strain LCB3, active compounds read low 0.994 | locus YJL154C, strain vps35, active compounds read low 0.972 | locus YJL164C, strain tpk1, active compounds read low 0.943 | locus YJL166W, strain qcr8, active compounds read low 0.942 | locus YJL168C, strain set2, active compounds read low 0.991 | locus YJL187C, strain SWE1 (second series), active compounds read low 1 | locus YJL187C, strain SWE1, active compounds read low 0.95
